Consider 18 sequences from the OligoGym collection.
Also: reference of the scale not given here.

One test has as its target CAMK2N1. The test is described as follows: pooled miR-30 sensor sort-seq; sequence = guide strand. To be noted: shRNA.
With TCTTCAATAACAACCCGCTTGC, the sensor-assay potency score (higher = more potent) was -0.41. Same read-out and setting: with TTGTTGGTGTCCTGCAGGCGGC the figure was -1.65; with ATCTTCAATAACAACCCGCTTG, -0.788. ATAACAACCCGCTTGCTCCGGC gave a sensor-assay potency score (higher = more potent) of -0.269.

The sequence TATCATCTTCAATAACAACCCG registered a sensor-assay potency score (higher = more potent) of -0.355. The same measure, in the same setting: in the case of ATCATCTTCAATAACAACCCGC it was -0.379.

Another test deals with CAMKV. Described as above. To be noted: shRNA.
The sequence TTGCCTGTCGTCTTGTCCTTGG returned a sensor-assay potency score (higher = more potent) of -0.405. Turning to TTAAACATACTGCCCTACCTTT, the sensor-assay potency score (higher = more potent) was -0.684. In the case of TCACTGATGACAATCTTCGAGT, the sensor-assay potency score (higher = more potent) is -1.01.

Turning to TATCTGTCAGTCACCTCCGATG, the sensor-assay potency score (higher = more potent) was -0.879.

For TTATAGTTCTTCTTGTCGCCCA, the sensor-assay potency score (higher = more potent) was found to be 0.464.

TTGAACTGAGCAGAAAATCTGC had a sensor-assay potency score (higher = more potent) of 0.22. As to ATATCTGTCAGTCACCTCCGAT, the sensor-assay potency score (higher = more potent) was -0.99. As for TATAGTTCTTCTTGTCGCCCAG, the sensor-assay potency score (higher = more potent) is -0.36. The same measure, in the same setting: in the case of TTCTGGAACTTCTTGCAGGTGT it was -0.129; in that of TTGCTTGTGTCTCGCTCCGAGT, -1.54; in that of TTTCATTGTTGAACTGAGCAGA, 0.188.

The sequence TAACACAAATAACAGGGTCTTA had a sensor-assay potency score (higher = more potent) of -0.811.
